tim23-1 inh – tim23-1 yeast growth inhibition; inhibition, % at 20 µM; S. cerevisiae tim23-1 growth, BacTiter-Glo luminescence, 24 h; 1.3% of 330,000 active; AID 463212;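 active means growth inhibition of the mutant yeast at or above 50%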;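 further: temperature-sensitive mutant grown at 25 °C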
tim10-1 inh – inhibits growth of tim10-1 mutant yeast. S. cerevisiae tim10-1 ts strain growth, BacTiter-Glo, 24 h. inhibition, % at 20 µM. 2.2% of 330,000 active;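 active means inhibition of at least 40%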;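 further: mutant grown at 25 °C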
Rce1 inhib – blocks yeast Ras-converting enzyme | Q03530 | yeast membranes, quenched prenylated peptide cleavage fluorescence | calls only | 0.27% of 290,000 active | AID 2563;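 active means fall in fluorescence gain of 50% or more versus controls, with final raw signal at or below 3038400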
Target sequence (Q03530 whole entry, looked up): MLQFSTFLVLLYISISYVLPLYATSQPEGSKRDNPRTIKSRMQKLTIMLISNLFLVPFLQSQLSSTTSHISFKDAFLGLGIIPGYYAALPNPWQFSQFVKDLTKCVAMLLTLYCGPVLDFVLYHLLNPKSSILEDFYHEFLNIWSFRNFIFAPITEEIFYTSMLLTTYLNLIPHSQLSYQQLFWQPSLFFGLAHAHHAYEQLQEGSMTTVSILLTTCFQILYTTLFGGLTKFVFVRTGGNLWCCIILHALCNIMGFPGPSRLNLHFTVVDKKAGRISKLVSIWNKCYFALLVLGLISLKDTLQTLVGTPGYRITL
TIM10 inh – inhibits growth of TIM10 yeast strain; S. cerevisiae TIM10 strain growth, BacTiter-Glo luminescence, 24 h; 1.4% of 330,000 active; inhibition, % at 10 µM;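 active means inhibition of 40% or more at the single tested concentration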;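 further: wild-type TIM10 isogenic control strain grown at permissive 25 °C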
PfHsp90 set2 – reduces growth (ATP signal) of yeast expressing P. falciparum Hsp90; inhibition, % at 9.4 µM; 0.32% of 310,000 active; AID 504621; S. cerevisiae expressing PfHsp90, BacTiter-Glo ATP, 48 h; yeast lacking PDR1 and PDR3 efflux regulators;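 active means every replicate shows inhibition above about 80%, whatever the replicate mean, limit read from the data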
tim10-1 confirm – confirmation of tim10-1 mutant yeast growth inhibitors; 56% of 7,400 active; S. cerevisiae tim10-1 ts strain growth, BacTiter-Glo, 24 h; shares compounds with tim10-1 inh; inhibition, % at 20 µM;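 active means inhibition of yeast growth at or above a set limit in either of two repeat tests at 20 µM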;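 further: tim10-1 mutant grown at permissive 25 °C to find synthetic lethal compounds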
Of the large screens only hits and unclear results are named; the others gave an inactive call (follow-up assays come after a bar, where shown). An excerpt weighted towards active compounds, which were near 3.7% of everything screened.

c1ccc2nc(-c3ccc4c(c3)OCO4)ccc2c1	none
O=C(Nc1nc2ccccc2[nH]1)c1ccccc1F	tim10-1 inh 46 | tim10-1 confirm inactive
O=C(Nc1cccc(N2C(=O)C=CC2=O)c1)c1cccs1	tim10-1 inh 63 | tim10-1 confirm 57
COc1ccc(C(=O)c2ccc(OC)cc2O)c(O)c1	tim10-1 inh 41 (no result: Rce1 inhib) | tim10-1 confirm 36
CCC(C)Nc1ncnc2c1cnn2Cc1ccc(Cl)cc1 (configuration not stated)	tim10-1 inh 43 | tim10-1 confirm inactive
N#Cc1ccccc1S(=O)(=O)N1CCN(C(=O)C2CCC2)CC1	tim10-1 inh 97 | tim10-1 confirm inactive
Cc1onc(-c2ccccc2)c1C(=O)Nc1sc2c(c1C#N)CCC2	tim10-1 inh 40.8 | tim10-1 confirm 41.6
O=C(/C(=C/c1cccnc1)n1ccnc1)c1ccc(Cl)cc1Cl	none
CCC(=O)Nc1c(-c2ccccc2)c(=O)c2ccccc2n1C	none
Cc1ccc(C(=O)Nc2ccc(NC(=O)c3cccs3)cc2)cc1[N+](=O)[O-]	none (no result: Rce1 inhib)
CCOc1ccc(-n2c(SCC(=O)O)nc3sc4c(c3c2=O)CCCC4)cc1	none
O=C(NCCC1CCCCN1S(=O)(=O)c1ccccc1)C(=O)NC1CCCC1 (configuration not stated)	none
O=C(Nc1c(F)cccc1F)c1ccc2c(c1)CCN2S(=O)(=O)c1ccccc1	none
Cc1ccccc1NC1=C(Cl)C(=O)OC1OC(=O)c1ccccc1C (configuration not stated)	tim10-1 inh 40 | tim10-1 confirm inactive
COc1ccc(OC)c(NC(=O)CSc2nc3n[nH]c(C)c3c(=N)n2-c2cccc(Cl)c2C)c1	tim10-1 inh 43 | tim10-1 confirm inactive
COc1ccc(N2C(=O)CC(Sc3nnc(-c4ccccc4)o3)C2=O)cc1 (configuration not stated)	tim10-1 inh 53 | tim10-1 confirm 55
Cc1ccc(C(=O)Cn2c(NCCO)nc3ccccc32)cc1	none
CCOc1ccc(NC(=O)CN(C)C(=O)c2cccnc2Sc2ccccc2Cl)cc1OCC	none (no result: PfHsp90 set2)
CSc1ccccc1OCc1cc(C(=O)N2CCC(Oc3cccnc3)CC2)no1	tim10-1 inh 43 (no result: PfHsp90 set2) | tim10-1 confirm 37
CCN1CCN(S(=O)(=O)c2ccc(Oc3ccccc3OC)cc2)CC1	none
CCCOc1ccc(C(=O)Nc2ccc(Cl)cn2)cc1	none
CCOC(=O)C1=C(C)OC(N)=C(C#N)C1c1c(C)nn(-c2ccccc2)c1Cl (configuration not stated)	tim10-1 inh 53 | tim10-1 confirm 34
CCc1cccc2c1NC(=O)C2(O)N1CCCC(C)C1 (configuration not stated)	none
COC(CN(C(=O)CCl)C(C(=O)NC1CCCCC1)c1ccc(Cl)cc1)OC (configuration not stated)	tim10-1 inh 43.0 | tim10-1 confirm inactive
O=C(O)CN1C(=O)/C(=C\C(Br)=C\c2ccccc2)SC1=S	tim10-1 inh 42.5 | tim10-1 confirm 35.0
CC(=O)NC(CC(=O)OCC(=O)c1ccc(NC(=O)CC(C)C)cc1)c1ccccc1 (configuration not stated)	none (no result: Rce1 inhib, PfHsp90 set2)
COc1ccc(-c2cc(C(=O)N3CCCCCC3)c3cc(C)ccc3n2)cc1	tim10-1 inh 40 | tim10-1 confirm inactive
CCc1c(C)nc2c(C)cccc2c1SCCC#N	none
CC1(C)Cc2ccccc2-c2n[nH]c(=S)n21	tim10-1 inh 56 | tim10-1 confirm inactive
CC1(C)CC(=O)c2sc(NC(=O)CCS(=O)(=O)c3ccccc3)nc2C1	tim10-1 inh 46 | tim10-1 confirm 37
C=C1CCC[C@]2(C)C[C@H]3OC(=O)C(CNC(C)CC)[C@H]3CC12 (some centres not stated)	tim10-1 inh 43 | tim10-1 confirm 37
COc1cc(/C=C/C(=O)N2C(=O)c3cccc(N)c3C2=O)cc(OC)c1OC	tim10-1 inh 43.2 | tim10-1 confirm inactive
Cn1cc(C(=O)Nc2ccccn2)c(=O)c2ccccc21	none
COc1cc(-c2nnc(COC(=O)CSc3cc(C)c4ccccc4n3)o2)cc(OC)c1OC	tim10-1 inh 40 | tim10-1 confirm inactive
c1ccc(-c2cc(-c3nnco3)c3ccccc3n2)nc1	tim10-1 inh 40 (no result: PfHsp90 set2) | tim10-1 confirm inactive
CCOc1ccccc1NC(=O)CCSc1nc2n[nH]c(C)c2c(=N)n1-c1ccccc1Cl	none (no result: Rce1 inhib)
Nc1cc(Cl)ccc1Oc1ccc2ccccc2c1	tim10-1 inh 61 | tim10-1 confirm 57
COCCn1c(SCC(=O)Nc2nc(C)c(Cl)cc2Cl)nc2ccccc21	tim10-1 inh 42 | tim10-1 confirm inactive
CCCCN1C(=O)c2ccc(C(=O)Nc3ccccc3N3CCOCC3)cc2C1=O	tim10-1 inh 43 (no result: PfHsp90 set2) | tim10-1 confirm inactive
CCN1C(Nc2ccccc2)=NC[C@@H]1Cc1ccccc1	none
CSc1nc(N)c2cn[nH]c2n1	none (no result: tim23-1 inh, tim10-1 inh, Rce1 inhib, TIM10 inh)
Cn1ccnc1C(=O)Cc1ccc([N+](=O)[O-])cc1	none (no result: PfHsp90 set2)
Cc1ccc(-n2c(Cc3ccccc3)n[nH]c2=S)cc1	tim10-1 inh 40 (no result: PfHsp90 set2) | tim10-1 confirm inactive
O=C(Nc1ccccc1)c1cccnc1NCCc1ccccc1	tim10-1 inh 40 | tim10-1 confirm 32
OCCc1ccc(-c2ccc(Cl)cc2)o1	tim10-1 inh 42.7 | tim10-1 confirm inactive
S=c1[nH]nc(Cc2ccccc2)n1-c1ccccc1	none (no result: PfHsp90 set2)
Cc1cc2c(n1-c1ccc(Br)cc1)CC(C)(C)CC2=O	tim10-1 inh 49 (no result: PfHsp90 set2) | tim10-1 confirm 33
Cc1cc(C(F)F)n2nc(C(=O)Nc3sc4c(c3C#N)CCC4)nc2n1	tim10-1 inh 42.1 | tim10-1 confirm 35.0
C=C1CCC[C@]2(C)C[C@H]3OC(=O)C(CN(C)CC(OC)OC)[C@H]3CC12 (some centres not stated)	tim10-1 inh 42 | tim10-1 confirm 41
COc1ccc(C(=O)c2sc3nc(-c4ccccc4)ccc3c2N)cc1	tim10-1 inh 45 | tim10-1 confirm inactive
CS/C(N)=N/N=C/c1cc(C)ccc1O	none
FC(F)(F)c1cccc(N2CCN(c3ccc4nnc(-c5ccccc5)n4n3)CC2)c1	tim10-1 inh 48.5 | tim10-1 confirm inactive
CC(=O)Nc1ccc(NC(=O)Cn2c(=O)n(-c3ccc(C)cc3)c(=O)c3oc4ccccc4c32)cc1	none
S=C(Nc1cccnc1)NC1CCCC1	none
N#CC1(c2ccccc2)CCC(=NNS(=O)(=O)c2ccccc2)CC1 (configuration not stated)	none (no result: Rce1 inhib)
Cc1[nH]c(C(=O)O)c(C#N)c1C(=O)c1ccccc1	none
COc1ccc(NC(=O)c2cccc([N+](=O)[O-])c2)cc1	none
COc1cc(-c2cc(-c3nnco3)c3ccccc3n2)cc(OC)c1OC	none (no result: PfHsp90 set2)

Assay outcomes (PubChem)
